Screening data deposited in PubChem BioAssay by National Center for Advancing Translational Sciences (NCATS).
TRHR enhancer-1 = TRH receptor (human) allosteric enhancement; P34981; TRHR cells, fluo-8 calcium fluorescence, EC20 TRH enhancement; enhancement, % at 2 µM; 360,000 compounds, 0.66% hits; AID 493056; in the data active means enhancement above about 30%
Target sequence (P34981 whole entry, looked up): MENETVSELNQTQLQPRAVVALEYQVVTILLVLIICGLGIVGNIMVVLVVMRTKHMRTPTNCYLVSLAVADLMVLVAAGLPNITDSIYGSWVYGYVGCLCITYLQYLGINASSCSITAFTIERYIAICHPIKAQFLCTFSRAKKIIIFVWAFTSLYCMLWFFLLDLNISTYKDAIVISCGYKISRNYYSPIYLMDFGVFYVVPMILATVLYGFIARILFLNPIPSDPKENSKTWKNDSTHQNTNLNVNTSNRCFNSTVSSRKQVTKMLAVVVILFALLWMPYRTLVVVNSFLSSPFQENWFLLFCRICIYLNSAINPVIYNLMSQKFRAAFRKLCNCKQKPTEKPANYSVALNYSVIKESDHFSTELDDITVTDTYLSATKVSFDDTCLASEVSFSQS
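TRHR-expressing cells loaded with fluo-8 calcium dye were read kinetically (ex 480/em 530) during compound addition, then stimulated with an EC20 of TRH (10 nM final). Enhancement of the Gq-mediated intracellular calcium response was scored.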
D1 antag = blocks dopamine activation of the human D1 receptor; P21728; HEK293 TREx D1 cells, calcium flux, dopamine EC80; hits give low values; activity change, negative = inhibition, % at 10 µM; 360,000 compounds, 3.2% hits; in the data active means activity change below about -30%
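Tetracycline-induced HEK293 T-REx cells with force-coupled D1 receptor were loaded with a no-wash calcium dye. Compound was added after a 10 s baseline and read kinetically for 180 s; EC80 dopamine was then added and calcium flux followed another 180 s.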
TRHR agonist-1 = agonists of human TRH receptor | P34981 | TRHR cells, calcium flux fluo-8, FDSS agonist mode | activation, % at 2 µM | 360,000 compounds, 0.18% hits; in the data active means activation above about 30%
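TRHR-expressing cells, plated overnight in medium with 10% serum, were loaded with fluo-8 calcium dye at room temperature. After a 10 s baseline, library compound was pin-added and calcium release was recorded kinetically (ex 480/em 530) as agonist response.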
D1 ag = agonists of human D1 dopamine receptor | P21728 | HEK293 T-REx D1 cells, calcium flux, agonist mode | activation, % at 2 µM | 360,000 compounds, 1% hits | AID 504660; in the data active means activation above about 30%
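Agonism was scored from calcium flux recorded over 180 s (1 read/s) after pintool compound addition, following a 10-cycle baseline. Cells were inducible force-coupled HEK293 TREx D1, plated overnight at 30 C and loaded with no-wash calcium dye.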
D1 potentiator = potentiators of human D1 dopamine receptor; 360,000 compounds, 0.036% hits; AID 504651; potentiation, % at 10 µM; P21728; HEK293 TREx D1 cells, calcium flux, dopamine EC20 potentiation; in the data active means potentiation above about 30%
TRHR enhancer-2 = human TRH receptor allosteric enhancement confirmation. 970 tested, under 10 active. activity change, negative = inhibition, % at 46.1 µM. shares compounds with TRHR enhancer-1. TRH receptor cell assay, enhancer confirmation qHTS;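 further: compound effect scored on response to added TRH at EC20 of 10 nM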
TRHR agonist-2 = human TRH receptor agonism confirmation | Potency, µM (top dose mostly 46.1 µM), most hits filed as activators | 970 compounds, 8% hits | AID 493078 | TRHR-expressing cells, agonist activation read-out | shares compounds with TRHR enhancer-1; further: nearly all actives have a fitted effect of over 75% in size
Hits are given with their value; n = inactive; u = inconclusive; x = no result shown. Shown are actives, neighbours in structure and some others; about 4.7% of the full set was active somewhere. Unless noted, the call rests on the fitted dose curve; in most records, active means well fitted curve in the direction sought with a large enough effect; inconclusive means small, poorly fitted or top-dose-only effect, or another doubt; inactive means no such curve, though single readings can be large; an effect the other way counts as inactive or inconclusive.

SMILES	TRHR enhancer-1	D1 antag	TRHR agonist-1	D1 ag	D1 potentiator	TRHR enhancer-2	TRHR agonist-2
COC(=O)C1=C(C)N(c2ccc(OC)cc2)C(C)=C(C(=O)OC)C1c1ccc(OC)cc1	41.3	n	n	n	n	n	n
Cc1cn(C)c(CC(=O)N2CCN(c3cccc(C(F)(F)F)c3)CC2)c1C(=O)O	n	n	n	n	n	x	x
O=C(O)c1cc(S(=O)(=O)Nc2ccc(N3CCCCC3)cc2)ccc1Cl	n	n	n	n	n	x	x
Cc1c(NC(=S)NC(=O)c2cccc3ccccc23)cccc1C(=O)O	65	n	n	n	n	n	n
Cc1cccc(N2CCN(C(=O)COc3cc4oc(=O)cc(C)c4cc3Cl)CC2)c1C	70	n	n	n	n	n	n
Cc1ccccc1OCC(O)CN1CCCCC1 (stereo not given)	43.1	n	n	n	n	n	n
S=C(NC1CCCCC1)N1CCN(c2ccccn2)CC1	44	n	n	n	n	n	n
CCOC(=O)/C(C#N)=C/c1cccc(F)c1	n	n	43.2	n	n	n	n
Cc1ccc(CNC(=O)c2cccc3c2C(=O)c2ccc(N4CCCCC4)cc2S3(=O)=O)cc1	n	n	35.8	97.4	n	n	20.6µM
NS(=O)(=O)c1ccc(CCNC(=O)c2cccc([N+](=O)[O-])c2)cc1	n	n	n	n	n	x	x
c1ccc(-c2ccnc3ncnn23)nc1	n	n	n	n	n	x	x
COc1ccc(-c2cc(C(F)(F)F)nc(SCC(=O)NCc3ccc(Cl)cc3)n2)cc1	59.7	n	n	n	n	n	n
COc1ccc(Cn2nnnc2C(c2ccccc2)N2CCN(C3CCCC3)CC2)cc1 (stereo not given)	47.5	n	n	n	n	n	n
CCOC(=O)c1sc2nc(CSc3ccccc3)nc(N3CCC(C(N)=O)CC3)c2c1C	n	n	n	n	n	x	x
COc1ccc(OC)c(C(c2c(C)[nH][nH]c2=O)c2c(C)[nH][nH]c2=O)c1	49.7	n	n	n	n	n	n
COc1ccc(-c2sc(Nc3ccccc3)n[n+]2-c2ccc(F)cc2)cc1Br	n	n	n	n	n	x	x
Cn1c(CNC(=O)c2ccccc2)nnc1SCC(=O)Nc1nccs1	n	n	n	n	n	x	x
O=C(Oc1cc(=O)oc2ccccc12)c1ccccc1	n	n	n	n	n	x	x
CS(=O)(=O)N(CC(=O)N1CCN(c2ccc(F)cc2)CC1)c1cccc(Cl)c1	n	n	n	n	n	x	x
O=C(COc1ncnc2ccccc12)NCCc1ccccc1	58	-44	n	n	n	n	n
COc1ccc(-n2ncc3c(NC(C)(C)CO)ncnc32)cc1	n	n	n	n	n	x	x
Cc1cc(C)cc(OCC(O)CN2CCN(Cc3ccc4c(c3)OCO4)CC2)c1 (stereo not given)	44	n	n	n	n	n	n
Cc1ccc(-n2c(C)n[nH]c2=S)cc1C	45.3	n	n	n	n	n	n
Cc1ccc(NC(=O)C2CCN(c3cnccn3)CC2)cc1	n	n	n	n	n	x	x
Cc1cc(C)c(NC(=O)Cc2csc(C)n2)c(Cl)c1	n	n	n	n	n	x	x
SMILES	TRHR enhancer-1	D1 antag	TRHR agonist-1	D1 ag	D1 potentiator	TRHR enhancer-2	TRHR agonist-2
O=C(CSc1nnc(-c2ccccc2)c(-c2ccccc2)n1)NCc1ccco1	61.5	n	n	n	n	n	n
Cc1ccc(C(=O)C(C)OC(=O)C2CCN(c3ccc(C(F)(F)F)cn3)CC2)cc1 (stereo not given)	n	n	n	n	n	x	x
COc1ccc(Nc2ccc(OC)cc2)cc1	n	n	n	n	n	x	x
COc1cccc(C2CC(c3ccc(NS(C)(=O)=O)cc3)=NN2C(=O)c2ccccc2)c1OC (stereo not given)	50	n	n	n	n	n	n
CC1(C)CC(=O)c2sc(NS(=O)(=O)c3ccc([N+](=O)[O-])cc3)nc2C1	n	n	n	n	n	x	x
CC(C)CNC(=O)Nc1ccc(F)c(Cl)c1	n	n	n	n	n	x	x
CCc1cccc(NC(=O)C2CCC(CNS(=O)(=O)c3ccc(Br)s3)CC2)c1 (stereo not given)	n	n	n	n	n	x	x
Clc1ccc(OCCNCCc2ccccc2)cc1	43	n	n	n	n	n	n
Cc1cccc(N(C(=O)c2csnn2)C(C(=O)NC2CCCCC2)c2ccncc2)c1 (stereo not given)	54.5	n	n	n	n	n	n
CCn1cc(C(=O)N2CCN(c3ccccc3)CC2)c(=O)c2cc(S(=O)(=O)N3CCCC3)ccc21	n	n	n	n	n	x	x
COc1ccc(CCNC(=O)CN2CCOc3ccccc32)cc1OC	58	n	n	n	n	n	n
Cc1cccc(S(=O)(=O)Nc2nc3ccccc3nc2Nc2ccc3c(c2)OCO3)c1	44	n	n	n	n	n	n
Cc1cc2c(s1)c1cnn(Cc3ccc(C(C)C)cc3)c(=O)c1n2C	n	n	n	n	n	x	x
C=CCNC(=O)c1c(N)n(-c2cccc(S(N)(=O)=O)c2)c2nc3ccccc3nc12	43	n	n	n	n	n	u
COc1ccccc1OCC(=O)OCC(=O)Nc1sccc1C(N)=O	n	n	33.5	n	n	n	u
CCc1ccc2nc(/N=C(\N)NC(=O)c3ccccc3)nc(C)c2c1	45	n	n	n	n	n	n
c1ccc(-c2cn3nc(-c4ccccc4)c(-c4ccccc4)nc3n2)cc1	n	n	50.1	72.9	n	n	20.6µM
O=C(NC1CC1)C1=NOC(CNc2ncc(C(F)(F)F)cc2Cl)C1 (stereo not given)	46	n	n	n	n	n	n
CCCC(=O)C1=C(c2cccc(OC)c2)N(C(=O)CCC)n2c(C)nnc2S1	n	x	n	n	n	x	x
COc1ccc(Cl)cc1C(=O)NCCN(C)C	n	n	n	n	n	x	x
O=C(CSC(=S)N1CCCCC1)N1N=CCC1c1ccccc1 (stereo not given)	52.6	x	n	n	n	n	n
O=C1c2ccccc2-c2onc3ccc(N4CCCC4)c1c23	n	n	54.3	166.8	n	n	u
CC(=O)Oc1cccc(-c2nc3ccccc3c(=O)o2)c1	n	n	n	n	n	x	x
N#CCCn1cc(CNC2CCC(O)CC2)c2ccccc21 (stereo not given)	45.2	n	n	n	n	u	n
COc1cc(OC)c(NC(=O)C2CCN(S(=O)(=O)c3ccc4c(c3)oc(=O)n4C)CC2)cc1Cl	n	n	n	n	n	x	x
COc1ccc(C(=O)NCCN2C(=O)S/C(=C\c3cccnc3)C2=O)c(OC)c1OC	n	n	n	n	n	x	x
CCN(CC)c1nn2c(=O)c(C(=O)NCc3ccc(OC)cc3OC)cnc2s1	n	n	n	n	n	x	x
